Assay results as given in PubChem BioAssay AID624351 (Southern Research Specialized Biocontainment Screening …, 2012).
Among all 2,400 compounds or so, about 1,400 (58%) were called active.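 The calls were made as follows: active = inhibition of 30% or more at any tested dose; inconclusive = primary hits over the limit that were never retested; inactive = the rest.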 So high a share suggests a set chosen from earlier hits. The list shows a part of the results.

Assay: coupled detection enzyme interference, dose response, artefact control for MgcRacGAP inhibitor project, biochemical, coupled enzyme counter-screen (AID 624351);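 also: signal is the ADP detection kit reading of free GDP without any GAP enzyme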
Details: ADP Hunter coupled enzyme counter-screen, fluorescence, no MgcRacGAP; series mostly up to 80 µM

Row | SMILES | IC50
1 | COc1cc(/C=N\NC(=O)C2CC3C=CC2C3)ccc1O (stereo not given) | 23.9 µM (active)
2 | COc1cc(-c2nc3ccc(C)cn3c2Nc2ccc3c(c2)OCCO3)ccc1O | 34.4 µM (active)
3 | O=C1C=CC2(C=C1)O[C@H](Cc1ccccc1)[C@@H](Cc1ccccc1)O2 | inactive
4 | CCOC(=O)C1CCCN(C2=NC(=O)/C(=C/c3ccc(O)c(OCC)c3)S2)C1 (stereo not given) | 29.8 µM (active)
5 | CSc1nc(/C=C2\C=Nc3ccccc32)c(O)n1C | 45.4 µM (active)
6 | Cc1[nH]c2ccccc2c1/C=N/Nc1nncn1N | 62.6 µM (active)
7 | CC1CC(=O)N(c2ccc(NCCc3ccc(O)cc3)c([N+](=O)[O-])c2)C1=O (stereo not given) | 65.3 µM (active)
8 | CN(C)CCO/N=C(\c1ccc(Br)cc1)c1cccnc1 | inactive
9 | N#CC(C#N)=C1C=CC=CN1/C(=C\c1ccco1)C(=O)c1ccc(Br)cc1 | inactive
10 | C[n+]1ccc(/C=C/c2ccccc2O)c2ccccc21 | inactive
11 | O=C1CCCCC/C1=N/Nc1ccc(OCc2ccccc2)cc1 | inactive
12 | COc1cc(/C(C)=N\NC(=O)CSc2nc3ccccc3n2C)ccc1O | 39.3 µM (active)
13 | O=C1C=CC(=O)c2c(O)c(N3CCN(CCO)CC3)c(Cl)c(O)c21 | inactive
14 | COc1ccc(CN2CCC(C(N)=O)CC2)cc1OCc1ccccc1 | inactive
15 | O=C(CN1CCN(Cc2ccccc2)CC1)Nc1ccc(F)c(F)c1 | inactive
16 | C/C(CC(=O)Nc1ccc(N(C)C)cc1)=N\NC(=O)c1ccc(F)cc1 | 46.5 µM (active)
17 | Cc1ccc2oc(=O)c(/C=C(\O)c3ccccc3)nc2c1 | 59.2 µM (active)
18 | CN(C)CCNc1ccc(CO)c2sc3ccc(O)cc3c(=O)c12 | 35 µM (active)
19 | CCCCn1c(C)cc2cc(O)ccc21 | 30.4 µM (active)
20 | CC(C)COc1ccc(N)cc1OCC(C)C | 46.2 µM (active)
21 | CCCCN(CC)CCNC(=O)CCC(=O)Nc1ccc2nc(N3CCN(C)CC3)cc(C)c2c1 | inactive
22 | CC1(C)C2CCC(CN=C(N)CSS(=O)(=O)O)C1C2 (stereo not given) | inactive
23 | O=[N+]([O-])c1ccc(N2CCN(CCOCCO)CC2)c([N+](=O)[O-])c1 | inactive
24 | COc1cc(/C=N\NC(=O)CC(=O)NCCc2ccccc2)ccc1O | 29.2 µM (active)
25 | C/C=C/C=C/C(=O)[C@@H]1[C@@H]([C@]2(C)OC(=O)C(C)=C2O)[C@H]2/C(=C(O)/C=C/C=C/C)C(=O)[C@]1(C)C(=O)C2(C)O (stereo not given in full) | inactive
26 | O=[N+]([O-])/C=C/c1ccc2c(ccn2Cc2ccccc2)c1 | inactive
27 | CC(=O)Oc1ccc2c(=O)c(Oc3ccccc3)coc2c1OC(C)=O | inactive

Row | SMILES | IC50
28 | O=C(NC(=S)Nc1cccc2c(O)cccc12)c1ccco1 | 42.5 µM (active)
29 | CC(=O)Nc1ccc2sn(-c3ccccc3)c(=O)c2c1 | inactive
30 | COc1ccc2c(c1)Sc1ccccc1N2 | 34.1 µM (active)
31 | Cc1ccc(NC(=O)CNCCCN2CCOCC2)cc1S(=O)(=O)N1CCCCC1 | inactive
32 | CN(Cc1ccccc1)C(=O)C1CCCN(Cc2ccc(Cl)cc2)C1 (stereo not given) | inactive
33 | CCCN1C(=O)S/C(=C/c2ccc(N3CCOCC3)o2)C1=O | inactive
34 | Nc1ccc2c(c1)Nc1ccccc1CC2 | 37.8 µM (active)
35 | COc1cc(/C=N/NC(=O)CN(Cc2ccccc2)S(=O)(=O)c2ccc3c(c2)OCCO3)ccc1O | 73 µM (active)
36 | CCOc1cc(/C=N/NC(=O)c2cc(C3CC3)[nH]n2)ccc1O | 56.1 µM (active)
37 | COc1ccc(C(=O)/C=C/c2ccc(O)cc2)c2c1CC(O)C(C)(C)O2 (stereo not given) | 52.3 µM (active)
38 | Cc1oc(-c2ccccc2)cc1C(=O)Nc1ccc(N(C)C)cc1 | 65.5 µM (active)
39 | CCOc1cc(C=NNC(=O)c2cccc(S(=O)(=O)N3CCCC3)c2)ccc1O | 32.6 µM (active)
40 | Oc1ccc(/C=N/Nc2ccc(C(F)(F)F)cn2)cc1 | 29.7 µM (active)
41 | Cc1ccc(O)c(N=Cc2cc(Cc3ccccc3)cc([N+](=O)[O-])c2O)c1 | inactive
42 | O=C(CC(=O)Nc1ccc(Cl)c(Cl)c1)N/N=C/c1ccc(O)cc1 | 66.8 µM (active)
43 | Oc1ccc(/C=N/NC(=S)NCCN2CCOCC2)c(O)c1 | 20.9 µM (active)
44 | O=C(CN1CCN(c2ncccn2)CC1)N1CCCC1 | inactive
45 | CN=c1scc(C)n1/N=C/c1cc(Br)c(O)c(OC)c1 | 12.6 µM (active)
46 | CN1C=CC(=CC=C2C=CC(=O)C=C2)C=C1 | 23.1 µM (active)
47 | C=C1c2cccc(O)c2C(=O)C2C(=O)[C@]3(O)C(=O)C(C(N)=O)C(=O)[C@@H](N(C)C)[C@@H]3[C@@H](O)[C@H]12 (stereo not given in full) | inactive
48 | Oc1ccc(Br)cc1C=Nc1ccc2[nH]ncc2c1 | 48.2 µM (active)
49 | Cc1ccc(C(C)C)c(OCCCCN2CCNCC2)c1 | inactive
50 | CN(C)c1ccc(NC(=O)CN2C(=O)c3ccccc3C2=O)cc1 | 83.9 µM (active)
51 | CCn1c2ccccc2c2cc(CNCc3ccc(OC)cc3OC)ccc21 | inactive
52 | N#C/C(=C/c1ccc(N2CCOCC2)o1)c1nc2ccccc2[nH]1 | 38.6 µM (active)
53 | CCN(CC)CCCNCC(=O)Nc1cc(C)on1 | inactive
54 | Nn1c(=S)[nH]c2sc3c(c2c1=O)CCCC3 | 67.3 µM (active)

Row | SMILES | IC50
55 | O=[N+]([O-])c1cccc(/C=N/n2c(-c3cccnc3)n[nH]c2=S)c1 | 24.9 µM (active)
56 | O=c1c2ccc(F)cc2sn1-c1ccccc1 | inactive
57 | CCOc1cc(/C=C2\CN(CC)C/C(=C\c3ccc(O)c(OCC)c3)C2=O)ccc1O | 61.9 µM (active)
58 | CC1(C)OC(C)(C)/C(=C/Nc2ccc(O)cc2)C1=O | 22.2 µM (active)
59 | O=C(/C=C/c1ccc(O)c(O)c1)OC(Cc1ccc(O)c(O)c1)C(=O)O (stereo not given) | 44.1 µM (active)
60 | COc1ccc2c(c1)-c1c(ssc1=S)C(C)(C)N2 | 33.6 µM (active)
61 | O=C(CSc1ccc2ccccc2n1)N/N=C/c1ccc(O)cc1 | 73.6 µM (active)
62 | CCN(CC)CCCNc1ccc2ncn3c4ccc(O)cc4c(=O)c1c23 | inactive
63 | Nc1cc(Br)c(N)c(Br)c1 | 10.6 µM (active)
64 | c1ccc(-c2ccccc2OCCCCn2ccnc2)cc1 | inactive
65 | CCn1c(SC(C)C)nnc1-c1cc(-c2ccccc2)sc1N | 26.7 µM (active)
66 | CCN1C(=O)/C(=C2/C=Cc3cc(C)ccc3N2CC)N(C)C1=S | 50.7 µM (active)
67 | Nc1nc(=S)ss1 | inactive
68 | O=S(=O)(O)c1cc(O)c2ccc(Nc3ccccc3)cc2c1 | inactive
69 | O=c1c2cc(F)ccc2sn1-c1ccccc1 | inactive
70 | N#CC1=C(Nc2ccccc2Cl)SC(c2ccccc2O)NC1=O (stereo not given) | inactive
71 | COc1ccc2c(c1)-c1nc(N)sc1CC2 | 42.2 µM (active)
72 | Nc1ccc2nc(C3CCCCC3)[nH]c2c1 | 71.9 µM (active)
73 | Cc1ccc(NC(=O)CN2CCC(Cc3ccccc3)CC2)cc1S(=O)(=O)N(C)C | inactive
74 | Nc1cc(SCc2ccc([N+](=O)[O-])cc2)ncn1 | inactive
75 | C/C(CC(=O)Nc1ccc(N(C)C)cc1)=N\NC(=O)c1ccncc1 | 74.6 µM (active)
76 | COc1ccc(CCNC(=O)CNCC(c2ccccc2)N(C)C)cc1OC (stereo not given) | inactive
77 | CCN(CC)c1ccc(S(=O)(=O)N2CCOCC2)cc1NC(=O)CN1CCN(Cc2ccccc2)CC1 | inactive
78 | CC(=O)C1=C(O)C(=O)N(c2ccc(O)cc2)C1c1ccccc1[N+](=O)[O-] (stereo not given) | inactive
79 | O=C(Cn1sc2ccccc2c1=O)Nc1ccccc1 | inactive
80 | C=CCNC(=S)N1CCN(Cc2ccc3c(c2)OCO3)CC1 | inactive
81 | Cc1cnc(C(=O)Oc2ccc(-c3ccccc3)cc2)cn1 | inactive

Row | SMILES | IC50
82 | Nc1ccc(N2CCN(c3cccc(Cl)c3)CC2)cc1 | 18.6 µM (active)
83 | Nc1ccc(N2CCN(c3ccc(Cl)c(Cl)c3)CC2)cc1 | 20.5 µM (active)
84 | COc1ccc(C2NC(c3ccc(OC)cc3OC)C(C)C(=O)C2C)c(OC)c1 (stereo not given) | inactive
85 | O=C1CSC(=Nc2ccc(O)cc2)N1c1ccc(O)cc1 | 56.7 µM (active)
86 | OC(CON=C1c2ccccc2-c2ccccc21)CN1CCNCC1 (stereo not given) | inactive
87 | COc1cc(CNc2ccc(N3CCOCC3)cc2)cc(Br)c1OC | 12.5 µM (active)
88 | CCN(CC)c1ccc(NS(=O)(=O)c2ccc(-c3ccc(=O)[nH]n3)o2)c(C)c1 | inactive
89 | NSc1nc(N)c2nc(-c3ccccc3)c(-c3ccccc3)nc2n1 | inactive
90 | COc1ccc(NC(=O)NS(=O)(=O)c2ccc(C)cc2)cc1OC | 25.5 µM (active)
91 | O=C(N/N=C/c1ccc(O)cc1)c1cccc(C(F)(F)F)c1 | 69.2 µM (active)
92 | CCOc1cc(CNc2ccc3[nH]c(=O)[nH]c3c2)ccc1OCC(=O)NC(C)(C)C | 67.7 µM (active)
93 | CCOc1ccc2nc(NC(=O)CS(=O)(=O)c3ccccc3)sc2c1 | inactive
94 | COc1ccc(NCc2cccnc2)cc1 | 54.6 µM (active)
95 | CN(C)C(=S)N=c1ssc(=S)n1Cc1ccco1 | inactive
96 | CCOc1ccccc1NC(=O)C(NCC1(N2CCCCC2)CCCCC1)c1ccccc1 (stereo not given) | inactive
97 | COc1cc(Sc2ccc(C)cc2)c(OC)cc1N | 22.5 µM (active)
98 | O=c1c2ccccc2sn1-c1ccccc1F | inactive
99 | CS(=O)(=O)c1ccc2c(c1)sc1nc(=O)c(/C=C3/C=CC(=O)C(O)=C3)c(N)n12 | 60.1 µM (active)
100 | CCOC(=O)C1CCCN(C2=NC(=O)/C(=C/c3ccc(O)c(OC)c3)S2)C1 (stereo not given) | 22.8 µM (active)
101 | CCCCNCC#CCOc1cc(C)ccc1C(C)C | inactive
102 | CCN=C1S/C(=C\c2ccc(O)c(OCC)c2)C(=O)N1CC | 39 µM (active)
103 | COc1ccccc1NC(=O)NNC(=O)c1ccc2ccccc2c1O | inactive
104 | CCOc1cc(/C=N/n2cnnc2)ccc1O | 34 µM (active)
105 | COc1ccc(CN2CCCC(C(=O)N3CCCC3)C2)cc1 (stereo not given) | inactive
